Experimental findings from PubChem BioAssay (NCI) are described below.

This is part of a sample that, as a whole, favours compounds with a hit. Of some 79,000 tested, about 15% had one in any assay. A number with no mark means an inactive call. Activity calls are given as the source filed them. Rule as the data show it: active = growth inhibition above about 70%; inactive = the rest.

Assay [1] in a line: NCI Yeast Anticancer Drug Screen. Data for the rad50 strain (AID 155).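 Also: 0% = growth of vehicle-only cultures of the same strain.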 Particulars: S. cerevisiae rad50 strain growth inhibition; at 50.0 µM; hits give high values. A digest of the protocol: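 Readout: growth inhibition relative to vehicle-treated cultures. Compound exposure was carried out in a genetically defined yeast strain deficient in DNA damage repair.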
Assay [2] is described as follows: NCI Yeast Anticancer Drug Screen. Data for the mec2-1 strain (AID 157). Particulars: S. cerevisiae mec2-1 strain, at 50.0 µM, hits give high values. The gist of the method:
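Growth inhibition is read against vehicle-treated controls after compound exposure of the mec2-1 yeast strain, which is defective in DNA damage repair or cell cycle control.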

Assay [3] is described as follows: NCI Yeast Anticancer Drug Screen. Data for the sgs1 mgt1 strain (AID 161).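 Also: 0% = growth of cultures given vehicle only.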 Particulars: S. cerevisiae sgs1 mgt1 strain, at 50.0 µM, hits give high values. The gist of the method:
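Compounds are added to genetically altered yeast, and growth is compared with cultures given vehicle alone to give percent inhibition.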

Assay [4] in a line: NCI Yeast Anticancer Drug Screen. Data for the cln2 rad14 strain (AID 165).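 Also: 0% = growth equal to vehicle treated cultures.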 Particulars: S. cerevisiae cln2 rad14 strain, at 50.0 µM, hits give high values. The gist of the method: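 Growth inhibition, relative to vehicle-treated controls, is the read-out. The test organism is a yeast strain with defined genetic alterations, cln2 rad14.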
The nature of assay [5]: NCI Yeast Anticancer Drug Screen. Data for the bub3 strain (AID 167). Conditions: S. cerevisiae bub3 mutant strain, at 50.0 µM, hits give high values. The gist of the method:
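Readout: yeast growth inhibition, expressed relative to vehicle-only wells. The test organism is a mutant strain from a panel with lesions in DNA repair or checkpoint genes.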

The nature of assay [6]: NCI Yeast Anticancer Drug Screen. Data for the mlh1 rad18 strain (AID 175). Conditions: S. cerevisiae mlh1 rad18 strain growth inhibition; at 50.0 µM; hits give high values. A digest of the protocol:
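Cells of a genetically altered yeast strain, deficient in DNA damage repair, were treated with compound. Their growth was then compared with that of vehicle-treated cultures to give inhibition.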

Regarding `COC(=O)/C=C(\C)CC/C=C(\C)CCC1OC1(C)C` (stereo unspecified), the growth inhibition in assay [1] was 11.9%; in assay [2], 44.1%; in assay [3] it was 84.7% (active); in assay [4], 57.3%; in assay [5], 77.5% (active); in assay [6], 81.1% (active).
Take `Cc1ccc(C)c(NC(=S)Nc2ccccc2)c1`: the growth inhibition in assay [1] is 0.8%; in assay [2], -9%; in assay [3] it was 3.5%; in assay [4], -24.6%; in assay [5], 54%; in assay [6], 1.7%.
For the molecule `Cc1cccc(NCc2ccccc2)c1`, the growth inhibition in assay [1] is 32.5%; in assay [2], 5.95%; in assay [3], 19.4%; in assay [4] it was -22.1%; in assay [5], 29.6%; in assay [6], 24.9%.
Consider `CCN(CC)c1ccc2cc(-c3nc4ccccc4n3C)c(=O)oc2c1`, for which the growth inhibition was 14.8% in assay [1]; -6% in assay [2]; 2.2% in assay [3]; 6.55% in assay [4]; 1.35% in assay [5]; 14.1% in assay [6].
As for `CCC(/C=C\C(C)C1CCC2C3CC=C4CC(OC)CCC4(C)C3CCC12C)C(C)C` (stereo unspecified), the growth inhibition in assay [1] was 25.2%; in assay [2], 5.1%; in assay [3], -3.4%; in assay [4], 20.6%; in assay [5], -3.5%; in assay [6], 9.05%.
`CC(C)(C)N(O)c1ccc(P(=O)(c2ccccc2)c2ccccc2)cc1`: the growth inhibition was 23.4% in assay [1]; 15.4% in assay [2]; 12.3% in assay [3]; -4.7% in assay [4]; -2.35% in assay [5]; 11.8% in assay [6].
For the molecule `Cc1cc(N(CCC#N)S(=O)(=O)c2ccccc2)ccc1C=Nc1ccc(C(=O)O)cc1`, the growth inhibition was -12.2% in assay [1]; -8.35% in assay [2]; -6.15% in assay [3]; -3.8% in assay [4]; 1.85% in assay [5]; -6.85% in assay [6].
Regarding `CCOc1ccc(N)c([N+](=O)[O-])c1`, the growth inhibition in assay [1] is 4.65%; in assay [2] it was 21.9%; in assay [3] it was 22.9%; in assay [4], -34.4%; in assay [5] it was -7.75%; in assay [6], 3.1%.
`Cc1c(/C=N/N(C)C)oc2c1cc(O)c1ncccc12`: the growth inhibition in assay [1] was 2.95%; in assay [2], -4.4%; in assay [3], 20.4%; in assay [4], -1.9%; in assay [5] it was 4.65%; in assay [6] it was 2.35%.
In the case of `CC(=O)NC(CSCN(C)c1nc(N(C)C)nc(N(C)C)n1)C(=O)O` (stereo unspecified), the growth inhibition in assay [1] is 7.5%; in assay [2], -3.45%; in assay [3], 2.95%; in assay [4], 5.6%; in assay [5] it was 8.2%; in assay [6], 13.8%.
Consider `COC(OC)c1cccc2c1C(=O)CCC1(O)c3ccccc3C1C2` (stereo unspecified), for which the growth inhibition was -8.55% in assay [1]; -6.65% in assay [2]; -38.9% in assay [3]; -0.4% in assay [4]; -30.1% in assay [5]; -30.9% in assay [6].
On to `Cc1cccc(NC(=S)N(CCC#N)C2CCCCC2)c1`, for which the growth inhibition in assay [1] is 1.6%; in assay [2], -2.85%; in assay [3], 14.8%; in assay [4], 7%; in assay [5] it was 18.6%; in assay [6] it was 9.85%.
On to `COc1ccc2ncc(COC(C)=O)c(COC(C)=O)c2c1`, for which the growth inhibition in assay [1] is -10.9%; in assay [2], -9.45%; in assay [3], -7.8%; in assay [4], 14.7%; in assay [5], -12.4%; in assay [6], -8.4%.
In the case of `CCN(CC)C(=O)c1cc([N+](=O)[O-])c(=O)n2c1[nH]c1ccccc12`, the growth inhibition in assay [1] is -17.9%; in assay [2], 6.8%; in assay [3], -59.6%; in assay [4], 23.1%; in assay [5], -18.5%; in assay [6], -5.85%.
For the molecule `Cc1ccc(/C=C/C(=O)c2sc(C(N)=S)nc2C)cc1`, the growth inhibition in assay [1] is 35.9%; in assay [2] it was 14.2%; in assay [3] it was 8.15%; in assay [4] it was 16.3%; in assay [5] it was 11.2%; in assay [6], 39%.
For `O=C1c2ccccc2CC12Cc1cc3c(cc1C2=O)CCC3` (stereo unspecified), the growth inhibition is 5.05% in assay [1]; -16.9% in assay [2]; -17.2% in assay [3]; 25.5% in assay [4]; 44.4% in assay [5]; 18.9% in assay [6].
For the molecule `CCOC(=O)C1(Br)C(c2ccccc2)NC(=O)NC1(C)Br` (stereo unspecified), the growth inhibition is 9.15% in assay [1]; -12.2% in assay [2]; 0.6% in assay [3]; 12.8% in assay [4]; -1.75% in assay [5]; -14.6% in assay [6].
Consider `Cc1nc(C)c(Cc2ccccc2)o1`, for which the growth inhibition in assay [1] was 1.05%; in assay [2] it was 20.9%; in assay [3], 18.1%; in assay [4], 27.6%; in assay [5], 5.3%; in assay [6], 30.7%.
As for `C(=C\P(c1ccccc1)c1ccccc1)/P(/C=C/P(c1ccccc1)c1ccccc1)c1ccccc1`, the growth inhibition was -18.4% in assay [1]; -14.8% in assay [2]; -42.1% in assay [3]; 8.15% in assay [4]; -18.9% in assay [5]; -28.1% in assay [6].
For the molecule `COc1cc(CNc2cnc3cc(N)ccc3n2)cc(OC)c1OC`, the growth inhibition in assay [1] was -32.5%; in assay [2] it was -26.8%; in assay [3] it was -66.3%; in assay [4], -18%; in assay [5], -21.7%; in assay [6] it was -30.6%.
Regarding `CC(=O)Nc1nc(Cl)c2ncn(C3OC(COC(=O)c4ccccc4)CC3OC(=O)c3ccccc3)c2n1` (stereo unspecified), the growth inhibition was 10.2% in assay [1]; 3.1% in assay [2]; -8.8% in assay [3]; 2.6% in assay [4]; 10.6% in assay [5]; 4.5% in assay [6].
